Laboratory results reported in PubChem BioAssay AID720553 (National Center for Advancing Translational Sciences (NCATS), 2013).
In all, about 340,000 compounds went through this assay and about 3,300 (0.97%) were called active. The full list was thinned out, with actives kept by preference. A number with no mark means an inactive call.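 How the source made its calls: active means maximum activity change below -70%; inconclusive means maximum activity change from -70% to -50%; inactive means maximum activity change above -50%.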

Test system: Potassium voltage-gated channel subfamily H member 2, brain isoform KCNH2 3.1 (human)
Experiment: qHTS for Inhibitors of KCHN2 3.1: Mutant qHTS
Settings: U2OS KCNH2 3.1, thallium flux FluxOr; hits give low values
Method in brief: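 Thallium flux read-out: FluxOr dye with Red40 quencher in HBSS/HEPES, 45 min at RT. Rate constants from kinetic reads were normalized to positive and negative DMSO controls. Cells: U2OS virally expressing the 3.1 isoform.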
On the % scale 0 is the no-effect control and ±100 the full control effect.

| SMILES | activity change |
| --- | --- |
| CCOC(=O)N1CCN(C(=O)C2CCN(S(=O)(=O)c3cc(Cl)ccc3OCC)CC2)CC1 | -0.753% |
| COc1cc(C(=O)N2CCN(C/C=C/c3ccccc3)CC2)cc(OC)c1C | -2.35% |
| O=C(Nc1cc(S(=O)(=O)N2CCOCC2)ccc1OCC(F)(F)F)c1ccc(N2CCCC2=O)cc1 | -24.2% |
| Cc1ccc(S(=O)(=O)N2CCOCC2)cc1NC(=O)CSc1nnc(N)s1 | 1.46% |
| COc1ccc(C(=O)OCC(=O)Nc2cc(C)on2)cc1F | -0.754% |
| CC(=O)Nc1ccc(SCC(=O)NC(=O)c2ccc(Cl)cc2)cc1 | -9.69% |
| COc1cc2ccc(C(C)=O)c(O)c2cc1OC | 5.97% |
| O=C(c1ccc(OC2CCN(C/C=C/c3ccc(F)cc3)CC2)cc1)N1CCCCC1 | -73.2% (active) |
| C[C@H](NC(=O)c1nc[nH]c1C(=O)NCC(=O)OC(C)(C)C)c1ccccc1 | -20.8% |
| CCCCCCN1C[C@H](O)[C@@H](n2cc(C3CC3)nn2)C[C@@H]1c1ccc(Cl)cc1 | -39.7% |
| COc1ccccc1OCCNC(=O)c1cc([N+](=O)[O-])cc([N+](=O)[O-])c1 | -8.81% |
| COc1ccc(C(=O)NCCn2nc(C)cc2C)cc1OC1CCN(C(C)=O)CC1 | 12.7% |
| COc1ccc(CSc2nc(N3CCOCC3)c3c(c2C#N)CC(C)(C)OC3)cc1 | -85.2% (active) |
| C[C@H]1CN([C@@H](C)CO)C(=O)CCCn2cc(nn2)CO[C@@H]1CN(C)S(=O)(=O)c1ccc(-n2cccn2)cc1 | 5.9% |
| O=C(CSc1nnc(-c2ccccn2)n1-c1ccccc1)Nc1ccc2c(c1)OCO2 | 2.89% |
| O=C(C[C@H]1C[C@@H]2c3cc(NC(=O)C4CCC4)ccc3O[C@@H]2[C@H](CO)O1)NC1CCCCC1 | -25.5% |
| COC(=O)c1ccc(Cc2ccccc2)o1 | 10.6% |
| O=C(C(c1ccccc1)c1ccccc1)N1CCN(CC(O)COc2ccccc2)CC1 (stereo not drawn) | -70.2% (active) |
| CCc1cc(C(N)=O)c(NC(=O)c2ccc(OC)cc2)s1 | 3.81% |
| COc1ccc(-c2nn(-c3ccccc3)cc2CN2CCCO2)c(F)c1 | 4.37% |
| C#CCOCCOCCOCCNc1nc(N2CCN(C(=O)[C@H](CCC(=O)O)n3cc(C(N)CO)nn3)CC2)nc(N2CCN(C(=O)[C@H](Cc3ccc(O)cc3)n3cc(C(N)[C@H](C)CC)nn3)CC2)n1 (stereo partly drawn) | -12.3% |
| COc1ccc(S(=O)(=O)N2CCCCC2)cc1NC(=O)COc1ccccc1 | -11.6% |
| Cc1ccc(-n2c(SCC(=O)Nc3ccc4c(c3)OCO4)nnc2-c2ccoc2C)cc1 | -79.7% (active) |
| COc1cc(C(=O)N2CCOC23CCN(Cc2ccccc2)CC3)cc(OC)c1OC | -5.15% |

| SMILES | activity change |
| --- | --- |
| COc1ccc2[nH]c(=O)c(CN(CC3CCCO3)C(=O)Nc3ccccc3)cc2c1 (stereo not drawn) | 8.12% |
| Cc1ccc(C)c(NC(=O)c2ccc3nccnc3c2)c1 | 5.85% |
| Cc1ccc(-n2c(SCC(=O)Nc3ccc4c(c3)OCO4)nnc2-c2ccccn2)cc1 | 1.11% |
| CCOc1ccc(NC(=O)N2CCN(CC)CC2)cc1 | 10.1% |
| COc1ccc(CN2C(=O)C(CC(=O)NCc3cccc4ccccc34)CC(C(=O)N3CCOCC3)=C2C)cc1 (stereo not drawn) | 6.14% |
| Cn1c(=O)c(=O)n(C)c2cc(S(=O)(=O)CCC(=O)N3CCCCC3)ccc21 | -86.6% (active) |
| Cc1ccc(S(=O)(=O)N2C[C@@H](C)[C@]3(C2)[C@H](O)[C@H](OC(=O)NCc2ccccc2)C[C@H]2C(=O)N(c4ccccc4)C(=O)[C@H]23)cc1 | 5.25% |
| CC(C)NC(=O)Nc1ccc2c(c1)C(=O)N([C@H](C)CO)C[C@H](C)[C@@H](CN(C)Cc1ccc(C(F)(F)F)cc1)OCCCC[C@@H](C)O2 | -29.9% |
| Fc1ccccc1/C=N/Nc1cc(N2CCCCC2)ncn1 | 11.8% |
| Cc1ccc(COc2ccc(/C=N/NC(=O)CN3CCCCC3)cc2)cc1 | -108% (active) |
| Cc1nn(-c2ncccn2)c2c1C(=O)CC(C)(C)C2Br (stereo not drawn) | -151% (active) |
| COc1ccccc1C(c1nnnn1C(C)(C)C)N1CCN(Cc2ccccc2)CC1 (stereo not drawn) | 5% |
| O=C(O)CCCN1C(=O)c2ccccc2Sc2ncccc21 | -3.66% |
| COc1ccc(C(=O)NC2CC2)cc1OC1CCN(Cc2ccc(SC)cc2)CC1 | -111% (active) |
| Cc1cc(Cl)ccc1C(=O)C1CCCN(C(=O)c2ccc3c(c2)OCO3)C1 (stereo not drawn) | 1.67% |
| COC(=O)c1ccc(CN2CCN(CCCc3ccccc3)C(CCO)C2)cc1 (stereo not drawn) | -48.5% |
| O=C(Nc1ccc(N2CCOCC2)c(Cl)c1)c1ccc(S(=O)(=O)N2CCOCC2)cc1 | -3.05% |
| CC(=O)Nc1ccc(C=CC(=O)c2ccc([N+](=O)[O-])cc2)cc1 | -4.78% |
| CCN(CC)C(=O)C1=C(C)N(Cc2ccccc2)C(=O)C(CC(=O)NC(c2ccccc2)c2ccccc2)C1 (stereo not drawn) | 0.781% |
| O=C(Nc1cccc2ccccc12)NC1CC1 | -0.285% |
| COc1cccc(CNC(=O)CCC2CCCN(Cc3ccc(OC(F)F)cc3)C2)c1 (stereo not drawn) | -93.7% (active) |
| CCOc1ccc(Br)cc1S(=O)(=O)N1CCC(C(=O)O)CC1 | -119% (active) |
| Cc1ccc(-c2ccc(CN3C(C(C)C)C(=O)N(Cc4cn(CCC5OCCO5)nn4)CCS3(=O)=O)cc2)cc1 (stereo not drawn) | 0.464% |
| Cc1ccc(NC(=O)CN(C)C(=O)c2cccc(S(=O)(=O)N3CCCC3)c2)cc1 | 4.37% |

| SMILES | activity change |
| --- | --- |
| CCC(O)C1CCN(Cc2cn(-c3ccc(OC)cc3)nc2-c2cccc(F)c2)CC1 (stereo not drawn) | -90.7% (active) |
| S=C(NN=Cc1ccccn1)Nc1ccccn1 | -6.69% |
| CCOC(=O)c1c(NC(=O)COC(=O)c2ccc(S(=O)(=O)C(F)F)cc2)sc(C(=O)N(C)C)c1C | -12.2% |
| CCOc1ccc(S(=O)(=O)NCCC(=O)NNC(=O)c2ccc(F)cc2)cc1 | 7.87% |
| CCN1C(=O)[C@H]2[C@@H](c3ccc(C(F)(F)F)cc3)N[C@]3(CCCN(Cc4ccc(Br)cc4)C3=O)[C@H]2C1=O | -2.79% |
| COC(=O)[C@H]1C[C@H](OC(=O)NCc2ccccc2)[C@@]2(O)CN(S(=O)(=O)c3ccc(C)cc3)CC2[C@H]1C(=O)OC (stereo partly drawn) | 2.28% |
| CC(C)N(Cc1ccccc1)C(=S)Nc1ccc(OC(F)F)cc1 | -14.2% |
| CCNC(=O)COc1cc(C)c(Br)c(C)c1 | -198% (active) |
| O=C(CCN1CCN(C/C=C/c2ccccc2)CC1)Nc1cccc(F)c1 | -109% (active) |
| O=C(CCc1ccc(O)cc1)NN=Cc1cc(Br)ccc1O | 1.97% |
| O=C(NCCS(=O)(=O)N1CCN(c2ccccc2)CC1)c1cc(=O)c2ccccc2o1 | 5.39% |
| CCCCCCC(O)(CCN1CCCCC1)c1ccccc1 (stereo not drawn) | -21.6% |
| Cc1ccc(C(=O)NNc2ncnc3ccccc23)cc1 | -135% (active) |
| CCn1c(SCC(=O)N2CCCC2=O)nc2ccccc21 | 9.56% |
| CSc1ncc(C(=O)NCCCc2ccccc2)c(C)n1 | 17.9% |
| O=C(Nc1ccncc1)c1ccccc1[N+](=O)[O-] | 8.15% |
| O=C(Nc1cccc(C(=O)O)c1)/C(=C\c1ccccc1)NC(=O)c1ccc(Br)o1 | 3.42% |
| CC1=C(C(=O)N2CCOCC2)CC(CC(=O)NCc2cccc3ccccc23)C(=O)N1CCC1=CCCCC1 (stereo not drawn) | 1.47% |
| Cn1c(SCC(=O)N2CCCc3ccccc32)nc2ccccc2c1=O | -2.54% |
| Cc1cccc(C(=O)C(O)(c2ccccc2)C2CCCCC2=O)c1 (stereo not drawn) | -14.9% |
| O=C(Nc1ccc(F)c([N+](=O)[O-])c1)C1CC(=O)N(Cc2ccccc2)C1 (stereo not drawn) | -5.91% |
| N#CCSc1ccccc1NC(=O)CN1C(=O)NC(CCc2ccccc2)C1=O (stereo not drawn) | 0.381% |
| Cc1ccc(C)c(NC(=S)NNC(=S)Nc2ccc(C(C)C)cc2)c1 | -96.6% (active) |
| O=C(COc1ccc2ccc(=O)oc2c1)NCC(O)c1ccccc1 (stereo not drawn) | -87.9% (active) |

| SMILES | activity change |
| --- | --- |
| Cc1ccc(NC(=S)N/N=C2/CCCc3c(C)cc(C)cc32)cc1 | -3.22% |
| O=C(COC(=O)c1cccc(Cl)c1)Nc1ccc2[nH]c(=O)[nH]c2c1 | -16.7% |
| Cn1c(=N)n(CC(O)c2cccs2)c2ccccc21 (stereo not drawn) | -1.02% |
| CCc1ccccc1OCC(=O)Nc1nnc(C2CC2)s1 | -8.55% |
| COc1cc(C2C(C#N)=C(N)Oc3n[nH]c(-c4ccccn4)c32)cc(OC)c1OC (stereo not drawn) | -3.63% |
| CCOCCc1nn2c(=O)cc(CSCC(=O)Nc3cccc(C)c3C)nc2s1 | 4.66% |
| Cc1ccc(-c2ccc(CN3C(C)C(=O)N(Cc4cn(CCC5OCCCO5)nn4)CCS3(=O)=O)cc2)cc1 (stereo not drawn) | -4.85% |
| COCCCn1c(=O)/c(=C/c2ccccc2OC(C)C)s/c1=C(\C#N)C(=O)Nc1ccc(C(=O)O)cc1 | 1.1% |
| C[C@@H]1Cn2cnc(C(=O)Nc3ccc(CNC(=O)OC(C)(C)C)cc3)c2C(=O)N1 | -19.4% |
| CCCCN1C(N)=NC[C@@H]1Cc1ccccc1 | 12.8% |
| O=C(C[C@H]1C[C@H]2c3cc(NS(=O)(=O)c4ccc(F)cc4)ccc3O[C@H]2[C@H](CO)O1)NCc1cc(F)ccc1F | -4.51% |
| CCCCN1CC(C)(C)[C@H](CC(=O)Nc2ccc(Br)cc2)C1=O | 5.46% |
| CC(Oc1ccc(Cl)cc1)C(=O)Nc1ncccn1 (stereo not drawn) | 5.84% |
| C[C@H](CO)N1C[C@H](C)[C@H](CN(C)C(=O)Nc2ccc3c(c2)OCO3)Oc2ncc(Br)cc2C1=O | 12.1% |
| CCn1c(CNS(=O)(=O)c2ccc(Cl)cc2)n[nH]c1=S | -7.51% |
| C=CCN1CCN(c2ccncc2S(=O)(=O)N2CCN(C)CC2)CC1 | -3.97% |
| CCCCC(c1nnnn1CS(=O)(=O)c1ccc(C)cc1)N1CCC(C(N)=O)CC1 (stereo not drawn) | 5.52% |
| C/C(=C\c1ccco1)CN1CCC(N2CCC(C(=O)N3CCOCC3)CC2)CC1 | -81.6% (active) |
| COC(=O)[C@H](Cc1ccccc1)NC(=O)[C@@H]1C[C@H]1[C@@H](NC(=O)OCc1ccccc1)c1ccccc1 | -95.1% (active) |
| COc1ccc(C(=O)Nc2sc(C)c(C)c2CN2CCOCC2)cc1 | 0.971% |
| O=C(CN1CCN(c2ccccc2)CC1)Nc1ccc(F)cc1 | 0.316% |
